Screening data as filed in PubChem BioAssay.
PERK inhibitor = blocks human PERK kinase. CHO PERK-DD fusion, SEAP luminescence translation reporter. Q9NZJ5. inhibition, % at 5.6 µM. 0.17% of 220,000 active;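 active = inhibition above the mean inhibition of all tested compounds plus 3 SD, set separately per screening campaign, cut at about 2.9% in these data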;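 also: PERK kinase domain activated by AP20187 dimerizer at 100 nM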
eIF4E 4G PPI = blocks eIF4E binding to eIF4G; P63073+Q04637; TR-FRET eIF4E-eIF4GI(517-606) binding, 2 h; inhibition, % at 21.7 µM; 0.37% of 220,000 active; AID 782;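 active = inhibition above about 30%, limit read from the data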
Insulin prom inh = TRM-6 insulin promoter activity inhibition; TRM-6 cells (human fetal islet line), insulin promoter-eGFP reporter, imaging; reporter expression induced with tamoxifen; inhibition, % at 2 µM; 0.9% of 130,000 active; AID 1273;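 active = inhibition above the mean plus 3 SD, with well images judged a real hit on visual review, cut at about 60% in these data, passing the limit was not always enough; inconclusive = inhibition over the cutoff but images rejected on review; inactive = inhibition not above the cutoff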
Autophagy HCS = alters autophagy in cells; MEF GFP-LC3 puncta imaging; test concentration mostly 10 µM; 0.98% of 190,000 active; calls only at 10 µM (by protocol);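 active = percentage of spot-positive cells more than 3 SD above its plate mean, without a fluorescence outlier flag or 80% toxicity; inconclusive = no clear call, values can overlap the other calls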
Ins promoter up = MIN6 insulin promoter up-regulation; MIN6 insulin promoter-GFP reporter, high-content imaging; stronger effect = higher value; z-score at 5 µM; 0.3% of 190,000 active; AID 1625;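 active = z-score above 3 at 5 µM with at least 500 cells counted in the well; inconclusive = wells under 500 cells, flagged as cytotoxic or low count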
Large screens that a line does not name were inactive; [ ] = dose if it differs, or a comment. Compounds with a hit are over-represented: about 2% of the library has one in this group of screens.

CC12CC(c3ccccc3O1)C(C(=O)N1CCOCC1)C(=O)N2 (centres undefined)	Insulin prom inh 71.4
Cc1cc(C)n(C(=O)c2ccc(NC(=O)CC(C)C)cc2)n1	Insulin prom inh 74.2
COc1ccc(N=c2ssnc2Cl)cc1	eIF4E 4G PPI 30.3 (no result: Ins promoter up)
CCN(CC)c1cc2nc(C)n(Cc3ccccc3)c(=O)c2cc1NC(=O)C1CC1	Insulin prom inh 84.6
CCOC(=O)CSc1nnc(CSc2nc(C)cc(C)n2)n1Cc1ccco1	eIF4E 4G PPI 136[fluorescence artefact?]
Cc1ccc(-n2sc3ccccc3c2=O)cc1	eIF4E 4G PPI 45.0 (no result: Insulin prom inh)
Cc1ccc2c(c1)c1c3n2CCCNC3CCC1 (centres undefined)	Ins promoter up inconclusive (no result: Insulin prom inh)
CN1C(C(=O)NCc2cccc(C(F)(F)F)c2)CC2Cn3c(nc4cc(Cl)c(Cl)cc43)C21 (centres undefined)	none (no result: PERK inhibitor, Insulin prom inh, Autophagy HCS)
CC(C)CCC1=NN(C(=O)c2ccco2)C(O)(C(F)(F)F)C1 (centres undefined)	none (no result: Insulin prom inh)
CCOC(=O)c1sc2nc(C)[nH]c(=S)c2c1C	Insulin prom inh 78.6
CCOc1ccc(C)cc1S(=O)(=O)n1ccc(C)n1	none
CCOc1ccc2nc(C)cc(Nc3cccc([N+](=O)[O-])c3)c2c1	Autophagy HCS active
O=C(COc1ccc([N+](=O)[O-])cc1)N/N=C/c1cc([N+](=O)[O-])ccc1N1CCOCC1	none
Cc1ccc(OCc2nc(-c3ccccn3)n[nH]2)cc1	eIF4E 4G PPI 34[fluorescence artefact?]
CN1CCN(C(=S)NC(=O)c2ccc(C(C)(C)C)cc2)CC1	Insulin prom inh 67
CCOC(=O)NS(=O)(=O)c1ccc(CCNC(=O)c2cc(C)on2)cc1	none
COc1ccc(-c2cc(Nc3ccccc3NC(=O)C(F)(F)F)n(CCC#N)n2)cc1	Insulin prom inh 60
COc1cccc(C(=O)Nc2cc(NC(=O)c3ccco3)ccc2OC)c1	none
NS(=O)(=O)c1ccc(CCn2c(=S)[nH]c3ccc(F)cc3c2=O)cc1	none
O=C(Nc1nnc(-c2ccccc2)o1)Nc1ccccc1Cl	Ins promoter up 3.8
CCOc1cccc(C2C(C#N)=C(N)Oc3cc(C)oc(=O)c32)c1OCC (centres undefined)	Insulin prom inh 81.8
Cc1cnc(NC(=O)CN2CCN(c3ccccn3)CC2)s1	Ins promoter up 3.1
CCOC(=O)N1CCN(C(=O)c2cc(S(=O)(=O)N3CCCC3)cn2C)CC1	Ins promoter up 3.05 (no result: Insulin prom inh)
COC(=O)c1ccccc1NC(=S)N(Cc1ccc2c(c1)OCO2)Cc1cc2ccc(OC)cc2[nH]c1=O	none (no result: Ins promoter up)
Cc1ccc(-n2c(C)cc(C(=O)OCC(=O)N(CC(C)C)C3CCS(=O)(=O)C3)c2C)cc1 (centres undefined)	none
CN(C)CCOc1ccccc1-c1ccccc1	none
O=C(Cn1c2ccccc2c(=O)c2ccccc21)N/N=C/c1cc([N+](=O)[O-])ccc1N1CCCCCC1	Autophagy HCS active (no result: eIF4E 4G PPI, Insulin prom inh)
Cc1ccc(S(=O)(=O)Nc2c(C)n(C)n(-c3ccccc3)c2=O)cc1C(=O)NCc1ccccn1	eIF4E 4G PPI 83.6 (no result: Ins promoter up)
c1cc2c3c(cccc3c1)C(N1CCN(C3=Nc4cccc5cccc3c45)CC1)=N2	none (no result: eIF4E 4G PPI, Ins promoter up)
COc1ccccc1-n1c(-c2ccc(Cl)cc2)c[nH]c1=S	none (no result: Insulin prom inh)
COc1ccccc1C(=O)CSc1ccccn1	Autophagy HCS active
Clc1nssc1=Nc1ccccc1	eIF4E 4G PPI 50.6
CCCCNC(=O)C1C2C=CC(C2)C1C(=O)O (centres undefined)	none
CCc1ccc(CCC(=O)Nc2sc3c(c2C#N)CCCC3)o1	Autophagy HCS active
COC(=O)c1ccc(/C=N/NC(=O)C(=O)NCC2CCCO2)cc1 (centres undefined)	none (no result: Insulin prom inh, Autophagy HCS)
O=C(CN1CCOCC1)Nc1cc(C(F)(F)F)ccc1Cl	none (no result: Insulin prom inh)
CN(C)CCCN=Cc1c(O)n(Cc2ccc3c(c2)OCO3)c(=O)c2ccccc12	Autophagy HCS active (no result: Insulin prom inh)
Cc1cc(C)c(NC(=O)CS(=O)CC(=O)NC2CCCc3ccccc32)c(C)c1 (centres undefined)	none (no result: Ins promoter up)
CCOC(=O)Cc1nnc(Nc2ccc(C(=O)NC)cc2)c2ccccc12	none (no result: Insulin prom inh, Autophagy HCS)
Cc1ccc2[nH]c3c(=O)n(N)c(C)nc3c2c1	Insulin prom inh 94
CCOC(=O)CCc1c(C)n[nH]c1C	none
O=C(Nc1ccc(F)cc1)Nc1ccc([N+](=O)[O-])cn1	Autophagy HCS active
COc1ccc([N+](=O)[O-])cc1C(=O)Nc1ccc(OCC(=O)N2CCOCC2)cc1	none
O=C(O)c1cccnc1Sc1ccccc1Cl	PERK inhibitor 3.2 (no result: Insulin prom inh, Autophagy HCS)
C/C(=N/NS(=O)(=O)c1ccccc1)c1ccc(NC(=O)C2CC2)cc1	none (no result: Insulin prom inh, Ins promoter up)
CCN(CC)CCNC(=O)c1ccc(NC(=O)c2cn(-c3ccccc3)nc2-c2cccs2)cc1	Autophagy HCS active (no result: Insulin prom inh)
Cn1c(=O)c(Nc2ccc(Cl)cc2)c2c3c(cccc31)C(=O)c1ccccc1-2	Autophagy HCS active, Ins promoter up 15.1 (no result: Insulin prom inh)
COc1ccc(Nc2nc3ccc(C)cc3cc2C#N)c(OC)c1	none (no result: Insulin prom inh)
NS(=O)(=O)c1ccc(NC(=O)COC(=O)c2ccc(Cl)cc2[N+](=O)[O-])cc1	none (no result: Insulin prom inh, Autophagy HCS)
COC(=O)CCC(=O)NNC(=O)CCC(=O)Nc1cccc(Cl)c1C	none (no result: Insulin prom inh)
NC(=O)c1c(NC(=O)CSc2nnc(-c3ccco3)n2-c2ccccc2)sc2c1CCC2	eIF4E 4G PPI 31[fluorescence artefact?] (no result: Insulin prom inh, Ins promoter up)
O=C(Nc1ccccc1)N1CCSc2cc(Cl)ccc21	PERK inhibitor 3.1 (no result: Ins promoter up)
CN(C)S(=O)(=O)c1cccc(NC(=O)COC(=O)CCc2nc3ccccc3s2)c1	none
CCOC(=O)c1nn(-c2cccc(OC)c2)c(-c2ccccc2)c1C(=O)c1ccccc1	none (no result: Ins promoter up)
O=C1CSC(=Nc2ccccc2)N1Cc1ccccc1	none
CCC(C)(C)n1nnnc1C(c1cc2cc(C)cc(C)c2[nH]c1=O)N1CCN(Cc2ccc3c(c2)OCO3)CC1 (centres undefined)	Autophagy HCS active (no result: Ins promoter up)
CC(=O)Nc1ccc(S(=O)(=O)N2CCN(C(=O)c3cccnc3)CC2)cc1	none
O=C(CSCc1c(Cl)cccc1Cl)N1CCOCC1	none (no result: Insulin prom inh)
Cc1cc(C)n(-c2ccc(C(=O)OCC(=O)N(CC(C)C)C3CCS(=O)(=O)C3)cc2)n1 (centres undefined)	Ins promoter up 3.33 (no result: eIF4E 4G PPI)
Cc1cccc(C(=O)N=c2c(C#N)cc3c(=O)n4cccc(C)c4nc3n2Cc2ccco2)c1	Autophagy HCS active
COc1ccc2c(c1)CCc1c-2nc2ccccc2c1N1CCOCC1	none (no result: Insulin prom inh, Autophagy HCS)
O=C1C2C3C=CC(C4CC34)C2C(=O)N1/N=C/c1cccs1 (centres undefined)	none
CC1(C)C(=O)OC(c2ccccc2)C2(CCCC2)C1=O (centres undefined)	none
CC1CC(NS(=O)(=O)c2cccs2)CC(C)(C)C1 (centres undefined)	none (no result: Ins promoter up)
CCOC(=O)C1(Cc2ccccc2C(F)(F)F)CCN(Cc2ccon2)CC1	none (no result: Insulin prom inh, Autophagy HCS)
Nc1nnc(SCc2ccccc2Cl)s1	eIF4E 4G PPI 77
O=C(N/N=C/c1ccc(F)cc1)c1ccc(Br)cc1	none (no result: Insulin prom inh)
COc1cccc(OCCNc2cc(Cl)ccc2[N+](=O)[O-])c1	Insulin prom inh 78
Cc1noc(C)c1COc1ccc(C(=O)OCC(N)=O)cc1	none (no result: Insulin prom inh)
